# FMDV inh – blocks foot and mouth disease virus; 1.2% of 410,000 active; Potency, µM (highest dose often 57.9 µM), without a hit: at the top dose activity change, negative = inhibition, actives largely listed as inhibitors; FMDV antiviral cell-based qHTS; calls by dose curve; tested in HEK293T cells; note: read-out not given here; potency is the fitted concentration of half-maximal effect; nearly all actives have a fitted effect of over 45% in size
# FBPA Giardia inh – Giardia lamblia aldolase inhibition | Potency, µM (highest dose often 59.6 µM), for inactives: top-dose activity, negative = inhibition, actives largely listed as inhibitors | 0.71% of 290,000 active | purified Giardia FBPA; note: potency is the fitted concentration of half-maximal effect; nearly all actives have a fitted effect of over 55% in size
# Target sequence (A8B2U2 whole entry, looked up): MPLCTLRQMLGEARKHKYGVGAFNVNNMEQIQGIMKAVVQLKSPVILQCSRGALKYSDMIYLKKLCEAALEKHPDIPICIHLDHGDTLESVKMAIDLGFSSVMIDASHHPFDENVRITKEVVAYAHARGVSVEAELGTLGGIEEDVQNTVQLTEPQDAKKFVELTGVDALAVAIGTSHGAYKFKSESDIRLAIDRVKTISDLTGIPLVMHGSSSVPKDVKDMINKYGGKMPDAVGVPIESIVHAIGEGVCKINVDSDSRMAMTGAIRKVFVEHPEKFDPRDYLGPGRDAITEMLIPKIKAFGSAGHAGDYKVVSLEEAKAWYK
#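 40 nM FBPA preincubated 10 min at RT with compound (up to 57.5 uM final), then substrate plus GAPDH/TPI/NAD/arsenate coupling and diaphorase/resazurin added. Fluorescence read after 20 min at RT, 525/598 nm.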
# Tb PYK inh – blocks Trypanosoma brucei pyruvate kinase | Q57TT1 | TbPYK enzyme, Kinase-Glo Plus ATP luminescence, 45 min | Potency, µM (titrated, usually from 76.8 µM), inactives show top-dose activity, negative = inhibition, usual class: inhibitors | 0.12% of 410,000 active | AID 624173; note: potency is the fitted concentration of half-maximal effect; nearly all actives have a fitted effect of over 50% in size
#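 ADP (130 uM final) triggers the TbPYK reaction after compound addition; incubation is 45 min at room temperature. Kinase-Glo Plus is then added and luminescence imaged. Normalized data are fitted to concentration-effect curves.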
# RE007 growth inh – less growth of the S. pombe RE007 Vpr strain; S. pombe RE007 Vpr strain, BacTiter-Glo ATP luminescence, 24 h; Potency, µM (top dose mostly 92.2 µM), without a hit: top-dose activity change, negative = less growth, hits mostly inhibitors; 0.21% of 360,000 active; AID 651644; active = well fitted falling curve with a large enough effect; inconclusive = small, poorly fitted or top-dose-only effect; inactive = no such curve, though single readings can be large or run the other way; note: potency is the fitted concentration of half-maximal effect; nearly all actives have a fitted effect of over 50% in size
#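 Fission yeast RE007 carrying one integrated HIV-1 vpr copy, seeded at OD 0.01 in PMG+AL medium with 23 nL pinned compound. Grown 24 h at 30 degrees; viability read by BacTiter-Glo luminescence after 5 min.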
# Sm TGR block – S. mansoni TGR enzyme inhibition. Q962Y6. purified TGR, DTNB reduction, TNB absorbance 405 nm. Potency, µM (series often up to 114 µM), inactives show top-dose activity change, negative = inhibition, usual class: inhibitors. 3% of 360,000 active; note: potency is the fitted concentration of half-maximal effect; nearly all actives have a fitted effect of over 60% in size
#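 First, TGR (20 nM dispensed) and NADPH were mixed with compound. Second, a 15 min room-temperature incubation followed. Third, further NADPH and then DTNB were added to start the reaction. Finally, TNB absorbance was monitored kinetically.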
# HCMV inh – human cytomegalovirus inhibition. 4.5% of 410,000 active. AID 1259415. HFF cells, HCMV-luciferase reporter, 72 h; hits give low values. activity change, negative = inhibition, % at 57.5 µM; in the data active = activity change below about -60%; inconclusive = no clear call, values can overlap the other calls; inactive = above about -39%
#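 Two compound doses tested in HFFs infected with HCMV-luciferase, MOI 1 PFU/cell, 72 h at 37C. Lysate luminescence read with OneGlo; data normalized against buffer-only and 10uM Salinomycin inhibitor controls.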
# The depositor's hits bear a star; ? = inconclusive; . = not tested or not shown; ! = a repeat was not active; [ ] = another dose, or the depositor's remark. Shown are actives, neighbours in structure and some others; about 7.7% of the full set was active somewhere. Unless noted, calls come from the whole dose curve; as a rule, active = well fitted curve in the direction sought with a large enough effect; inconclusive = small, poorly fitted or top-dose-only effect, or another doubt; inactive = no such curve, though single readings can be large; an effect the other way counts as inactive or inconclusive. % is set by controls: 0 for no effect and ±100 for the full control effect.
SMILES,FMDV inh,FBPA Giardia inh,Tb PYK inh,RE007 growth inh,Sm TGR block,HCMV inh
Cn1nccc1C(=O)Nc1ccn(C23CC4CC(CC(C4)C2)C3)n1,?,6.3%,3.7%,-4.2%,-8.6%,-81.3*
CCCC1c2ccc(C)n2CCN1C(=O)Nc1ccc(F)cc1 (stereo unspecified),-5.4%,-19.3%,-7.6%,-0.1%,20µM*,8.3
CC1CCN(C(=O)c2ncn3c2C(=O)NC[C@@H]3C)CC1,.,.,.,.,.,-14.2
CCOc1ccc2ncc3c(-c4cccc(OC)c4)nn(-c4ccccc4)c3c2c1,-26.9%,.,-8.1%,.,-8.3%,-29.4
Cn1cccc1C(=O)NC(=O)COC(=O)c1ccc(S(C)(=O)=O)c([N+](=O)[O-])c1,31.6µM*,.,8.2%,-9.4%,.,.
CC1Cc2cc(/C(O)=C3/C(=O)C(=O)N(Cc4ccco4)C3c3cccs3)ccc2O1 (stereo unspecified),9.1%,0.7%,5.3%,13.0%,35.5µM*,-19.8
CCCCCCCCCCOCC(O)CN (stereo unspecified),.,.,2.9%,.,.,.
Cc1ccc(C(=O)N2CCN(c3ccc(F)cc3)CC2)cc1NC(=O)c1nsc2ccccc12,0.0%,.,-9.9%,.,0.5%,28.9
Cc1cc(S(=O)(=O)N2CCN(Cc3noc(CCC(=O)N4CCCCC4)n3)CC2)ccc1F,-3.8%,.,0.7%,.,-15.5%,-109.8*
COc1cc(C2C3=C(CCCC3=O)Nc3c2c(C)nn3-c2cccc(C)c2)cc(OC)c1O (stereo unspecified),11.5%,?,-6.5%,-3.6%,39.8µM*,5.9
COc1cc2ccccc2cc1C(=O)Nc1ccc(Cl)c(-c2nc3ccccc3o2)c1,-1.9%,.,0.9%,.,-5.7%,-29.9
CCCCCOc1ccc(Br)cc1CSC(=N)N,15.8µM*,-12.2%,1.0%,-25.8%,1.3%,-98.4*
Cc1ccc(-n2ncc(C(=O)N3CCc4ccccc4C3)c2NC(=O)c2ccco2)cc1C,23.9%,?,-5.8%,2.2%,31.6µM*,-39.2
Cn1cc([N+](=O)[O-])c(C(=O)Nc2ccn(C34CC5CC(CC(C5)C3)C4)n2)n1,-17.2%,0.1%,-9.9%,6.2%,1.1%,-94.7*
Cc1ccc(CNC(=O)Cn2cc(S(=O)(=O)Cc3cccc(Cl)c3)c3ccccc32)cc1,0.5%,.,5.0%[15.4 µM],.,7.1%,0.0
S=C(NCCc1ccccc1)NCCc1cnc[nH]1,0.0%,-25.9%,-7.3%,-7.4%,3.1%,11.4
CCOC(=O)C(=CNc1ccc(Cl)cn1)C(=O)OCC,2.6%,1.6%,-0.1%,10.3%,5.2%,-5.2
COc1ccc(/C=C/C(=O)Nc2ccc3nc(N4CCCCC4)cc(C)c3c2)cc1OC,?,.,6.0%,.,8.5%,-39.1
O=C(Cc1c[nH]c2ccccc12)N[C@@H](Cc1c[nH]c2ccccc12)C(=O)O,1.2%,17.4%,4.0%,3.2%,3.9%,20.8
COC(=O)c1ccccc1C(=O)NCC1Cc2cc(-c3nc(C)cnc3C)ccc2O1 (stereo unspecified),-2.5%,.,.,.,.,.
CC(=O)c1c(C)[nH]c(C(=O)OCC(=O)Nc2cccc(S(=O)(=O)N(C)C)c2)c1C,-14.1%,-1.6%,-0.7%,11.5%,-10.0%,-61.5*
COc1ccc(-n2c(=O)c(C)nc3cnc(Nc4ccccc4)nc32)cc1,-8.0%,0.6%,-7.5%,.,.,.
O=c1c(NCc2ccccc2Cl)nccn1-c1ccccc1,65.2%,.,1.6%,.,-13.6%,41.8
CC(Cl)C(=O)c1c[nH]c2ccccc12 (stereo unspecified),-12.0%,0.2%,-0.7%,-7.1%,-10.2%,-66.7*
CCOC(=O)COc1c(Cl)cc(C2NC(=S)NC(c3ccccc3)=C2C(C)=O)cc1OCC (stereo unspecified),-7.4%,-1.5%,-8.6%,22.9%,-4.5%,-60.3*
SMILES,FMDV inh,FBPA Giardia inh,Tb PYK inh,RE007 growth inh,Sm TGR block,HCMV inh
COc1cccc(NC(=O)CSc2nc3c([nH]c4ccccc43)c(=O)n2-c2cccc(Cl)c2)c1,-21.0%,.,1.0%,.,9.2%,-73.6*
COC(=O)COc1ccc(C2Nc3c(Cl)ccc(C(=O)O)c3C3C=CCC32)cc1 (stereo unspecified),8.1%,-19.7%,?,5.3%,3.55µM*,-75.0*
Cc1cc(CNC(=O)c2cnn(-c3ncc4c(n3)-c3ccccc3CCC4)c2C2CC2)on1,21.1%,.,.,.,.,.
O=C(O)c1ccc(-c2ccc3cc(C45CC6CC(CC(C6)C4)C5)c(O)cc3c2)cc1,?,-29.8%,.,.,.,.
Cc1ccc(-c2nc(NC(=O)c3nn(C)cc3[N+](=O)[O-])sc2C)cc1,11.2µM*,0.3%,-3.5%,5.4%,-2.2%,-104.0*
CC1CN(C(C)C(=O)NNC(=O)c2ccc(F)cc2)CC(C)O1 (stereo unspecified),20.7%,.,-3.8%,-12.8%,.,-23.3
O=C1C(Cl)=C(NCCc2ccccc2)C(=O)c2ccccc21,-17.1%,.,?,6.31µM*,.,-64.0*
Cc1ccc(S(=O)(=O)NNc2ccccc2)c(C)c1,6.9%,?,?,18.4%,39.8µM*,56.7
Cc1cc(N)n2ncc(-c3ccccc3)c2n1,45.9%,-0.1%,0.4%,-20.1%,-21.5%,101.9
COC(=O)c1ccc2nc(-c3cccc(Br)c3)c(Cc3cccc(Cl)c3)n2c1,.,.,.,.,.,21.9
O=C(CC1OC(=O)c2ccccc21)Nc1ccc(Cl)c(S(=O)(=O)N2CCCCC2)c1 (stereo unspecified),?,.,3.7%,7.9%,-24.0%,-33.9
CCOC(=O)c1[nH]c(C)c(CCC(=O)Nc2ccccc2OCC)c1C,-2.8%,.,-7.9%,.,-2.9%,0.0
COC(=O)c1cccc(-n2nnnc2SCC(=O)Nc2cc(C)on2)c1,-1.9%,3.4%,-6.5%,-0.7%,-4.2%,-91.0*
CCCCNC(=O)CS(=O)Cc1nc(-c2cccc(C)c2)oc1C (stereo unspecified),-2.5%,6.4%,-2.8%,-5.3%,?,16.1
Cc1c(NS(=O)(=O)c2cccc([N+](=O)[O-])c2)c(=O)n(-c2ccccc2)n1C,-9.7%,-0.7%,8.8%,1.0%,28.2µM*,?
CCc1ccc(Nc2ccc3nonc3c2[N+](=O)[O-])cc1,-8.8%,.,-0.7%,4.8%,.,6.5
COC(=O)c1cccc(C(=O)N2CCc3c(cnc(C)c3CNC(=O)c3ccsc3)C2)c1,-11.9%,.,.,.,.,.
C=Cc1ncc(OC)c2c1[nH]c1ccccc12,15.8µM*,.,-7.9%,-14.1%,-1.0%,.

# Compound activity: PubChem, National Center for Advancing Translational Sciences (NCATS)
